Assay outcomes: PubChem, National Center for Advancing Translational Sciences (NCATS)
HPGD block – HPGD (human) dehydrogenase inhibition; P15428; purified HPGD, NADH fluorescence kinetic, PGE2 substrate; Potency, µM, for inactives: at the top dose activity change, negative = inhibition, hits mostly inhibitors; 4.3% of 150,000 active; note: potency is the fitted concentration of half-maximal effect
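20 nM HPGD preincubated 15 min at room temperature with compound in 50 mM Tris-HCl pH 8, 0.01% Tween 20. Started with 1 mM NAD+ and 30 uM prostaglandin E2; NADH fluorescence (360/450 nm) read 5 times over 30-s intervals, last minus first.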
PNC assembly inh – perinucleolar compartment assembly inhibition. PC3M PTB-GFP, PNC prevalence imaging, 16 h; hits give low values. activity change (PNC), negative = inhibition, % at 10 µM. 3.1% of 140,000 active. AID 2417;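 active = readout at or below -70, meaning at least 70% loss of cells showing the perinucleolar compartment, a nuclear body marking cancer cells; inconclusive = readout between -30 and a set limit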;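 note: plate controls were DMSO wells for no effect and camptothecin positive control wells for full effect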
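Compounds are pinned in duplicate onto adhered PC3M cells stably expressing GFP-tagged PTB and incubated 16 h at 37 C. Cells are then fixed, nuclei stained with Hoechst, and PNC-positive cells counted.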
KDM4E inh – JMJD2E (human) inhibition. B2RXH2. JMJD2E catalytic domain, FDH-coupled NADH fluorescence (FDH is formaldehyde dehydrogenase). Potency, µM (highest dose often 57.1 µM), inactives show at the top dose activity change, negative = inhibition, most hits filed as inhibitors. 1.6% of 230,000 active. AID 2147;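 note: potency is the fitted concentration of half-maximal effect; 0% = wells with enzyme and -100% = buffer wells without enzyme; nearly all actives have a fitted effect of over 50% in size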
ALDH1A1 inh – ALDH1A1 (human) enzyme inhibition | Potency, µM (doses to about 75.3 µM), inactives show top-dose activity, negative = inhibition, hits mostly inhibitors | 7.3% of 220,000 active | Purified ALDH1A1, NADH fluorescence, propionaldehyde substrate | P00352;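 note: potency is the fitted concentration of half-maximal effect; plate controls were no enzyme wells and a reference inhibitor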
Target sequence (P00352 whole entry, looked up): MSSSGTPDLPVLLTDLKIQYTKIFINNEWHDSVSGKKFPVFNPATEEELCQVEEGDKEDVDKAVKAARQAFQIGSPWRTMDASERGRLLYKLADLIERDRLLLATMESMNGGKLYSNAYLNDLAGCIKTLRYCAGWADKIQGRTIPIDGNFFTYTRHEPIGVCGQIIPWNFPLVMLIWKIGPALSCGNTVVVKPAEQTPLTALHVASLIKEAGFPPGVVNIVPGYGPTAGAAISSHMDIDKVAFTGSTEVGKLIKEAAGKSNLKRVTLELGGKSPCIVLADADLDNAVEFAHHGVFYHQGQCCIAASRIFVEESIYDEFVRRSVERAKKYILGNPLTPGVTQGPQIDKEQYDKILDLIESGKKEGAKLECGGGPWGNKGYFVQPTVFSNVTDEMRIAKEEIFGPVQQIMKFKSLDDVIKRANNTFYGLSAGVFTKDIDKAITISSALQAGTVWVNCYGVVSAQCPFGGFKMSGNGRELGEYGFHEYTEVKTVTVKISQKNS
The depositor's hits bear a star; [ ] = dose if it differs, or a comment. Rows were chosen to be rich in hits. Some 11% of all compounds tested hit in one or more screens of this group. Unless noted, calls come from the whole dose curve; as a rule, active = well fitted inhibition curve with a large enough effect (not every such curve was filed as active); inconclusive = small, poorly fitted or top-dose-only effect, or another doubt; inactive = no such curve, though single readings can be large or run the other way. Unless noted, % is set by controls: 0 for no effect and ±100 for the full control effect.

C/C=C/Cn1c(SCc2ccc(C)cc2)nc2c1c(=O)[nH]c(=O)n2C was read as HPGD block 14µM*, PNC assembly inh inconclusive, KDM4E inh -2% and ALDH1A1 inh inconclusive.
Screening CC1(C)CC(=O)C2=C(C1)OC(N)=C([N+](=O)[O-])C2c1cccs1 (centres undefined) returned HPGD block inconclusive, PNC assembly inh 17, KDM4E inh -1% and ALDH1A1 inh -8%.
`CCCCNC(=O)Cc1coc2ccc3ccccc3c12` gave HPGD block 14µM*, PNC assembly inh 33, KDM4E inh -11% and ALDH1A1 inh -1%.
For CCN(CC)CCCNC(=O)c1ccc(-n2c(=O)c(=O)[nH]c3ccccc32)cc1 the results were HPGD block -3% and ALDH1A1 inh 0%.
For Cn1c(=O)[nH]c(=O)c2c1nc(N/N=C/C(Br)=C/c1ccccc1)n2CCO the results were KDM4E inh -14%.
For CCOC(=O)c1ccc(N2C(=O)CC(N3CCCC(C)C3)C2=O)cc1 (centres undefined) the results were HPGD block -16%, PNC assembly inh 44, KDM4E inh -5% and ALDH1A1 inh 3.2µM*.
Screening COc1ccc(C(=O)NC(=S)SCC(=O)O)cc1 returned KDM4E inh 2%.
For CN1CC[C@@]2(CCCN(C(=O)c3cccn3C)C2)C1 the results were HPGD block -1% and ALDH1A1 inh 7%.
O=C(CCCN1C(=O)/C(=C/c2ccccc2Cl)SC1=S)Nc1ccccn1 was read as HPGD block 16µM*, PNC assembly inh 17, KDM4E inh 2% and ALDH1A1 inh -2%.
`Oc1ccc(-c2nc(=S)[nH][nH]2)cc1` gave HPGD block inconclusive, PNC assembly inh -28, KDM4E inh 0% and ALDH1A1 inh inconclusive.
For COc1ccc(C(=O)NCC(=O)OCC(=O)Nc2sccc2C#N)cc1OC the results were KDM4E inh -6% and ALDH1A1 inh -3%.
`O=C(C1=C(O)/C(=C/c2ccc(O)cc2)CCC1)C(F)(F)F` gave HPGD block -22%, PNC assembly inh 13, KDM4E inh inconclusive and ALDH1A1 inh 0.079µM*.
Screening Cn1cccc1C(=O)N1CCC2(CCCN(Cc3nccs3)C2)CC1 returned HPGD block -1% and ALDH1A1 inh -3%.
`Cc1noc(C)c1S(=O)(=O)N1CCN(C(c2ccccc2)c2ccc(Cl)cc2)CC1` (centres undefined) gave HPGD block -8%, PNC assembly inh -90*, KDM4E inh 5% and ALDH1A1 inh inconclusive.
Screening COCCNC(=O)Cn1cc(/C=N/NC(=O)c2ccc(Oc3ccc(O)cc3)cc2)c2ccccc21 returned KDM4E inh -1% and ALDH1A1 inh inactive.
Screening CCC(=O)Nc1ccc(Oc2ccc3c(c2)C(=O)NC3=O)cc1 returned HPGD block 16µM*, PNC assembly inh -8, KDM4E inh 8% and ALDH1A1 inh 5%.
Screening Cc1cccc(NC(=O)CCC(=O)OCC(=O)c2ccc(Oc3ccc([N+](=O)[O-])cc3)cc2)c1 returned HPGD block -21%, PNC assembly inh 9, KDM4E inh 2% and ALDH1A1 inh 7.1µM*.
`CSc1nc(C)cc(OCC(=O)N/N=C/c2ccccc2O)n1` gave HPGD block -19%, PNC assembly inh 14, KDM4E inh 25µM* and ALDH1A1 inh -13%.
For C/C(Cn1nnc2ccccc21)=N\NC(=O)c1cccc(Br)c1 the results were HPGD block -12%, PNC assembly inh -25, KDM4E inh 0% and ALDH1A1 inh inconclusive.
`CC1SC(c2cccc(Cl)c2)NC1=O` (centres undefined) gave HPGD block inconclusive, PNC assembly inh -10, KDM4E inh 0% and ALDH1A1 inh 11µM*.
Screening COc1ccc(OC)c(-n2c(-c3ccc(C)cc3)n[nH]c2=S)c1 returned HPGD block inconclusive, PNC assembly inh -2, KDM4E inh 0% and ALDH1A1 inh 18µM*.
`O=C(CSc1ncn[nH]1)Nc1ncc(C(F)(F)F)cc1Cl` gave KDM4E inh -8% and ALDH1A1 inh -5%.
For O=C(Nc1cccc(S(=O)(=O)N2CCCC2)c1)c1ccc2c(=O)n3c(nc2c1)CCCCC3 the results were HPGD block -6%, PNC assembly inh inconclusive, KDM4E inh 1% and ALDH1A1 inh 3.5µM*.
`O=C(O)c1cc2nccc(-c3ccc(F)cc3)n2n1` gave KDM4E inh inconclusive and ALDH1A1 inh -11%.
For CCCCNC(=O)c1ccccc1C(=O)NCCCC the results were HPGD block -1%, PNC assembly inh inconclusive, KDM4E inh 1% and ALDH1A1 inh 13%.
